Shown are actives, neighbours in structure and some others; about 1.6% of the full set was active somewhere.
eIF4E-4G inh – blocks eIF4E binding to eIF4G. AID 782. TR-FRET eIF4E-eIF4GI(517-606) binding, 2 h. 220,000 compounds, 0.37% hits. P63073+Q04637. inhibition, % at 21.7 µM;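 active = inhibition above about 30%, limit read from the data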;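 note: 0% = full FRET control wells and 100% = background wells lacking eIF4GI fragment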
PABP FP inh – blocks human PABP binding to poly(A) RNA; 290,000 compounds, 1% hits; fluorescence polarization; inhibition, % at 35 µM;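 note: calls also rest on retests at 20 µM and on dose response follow-up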
Target sequence (P11940 whole entry, looked up): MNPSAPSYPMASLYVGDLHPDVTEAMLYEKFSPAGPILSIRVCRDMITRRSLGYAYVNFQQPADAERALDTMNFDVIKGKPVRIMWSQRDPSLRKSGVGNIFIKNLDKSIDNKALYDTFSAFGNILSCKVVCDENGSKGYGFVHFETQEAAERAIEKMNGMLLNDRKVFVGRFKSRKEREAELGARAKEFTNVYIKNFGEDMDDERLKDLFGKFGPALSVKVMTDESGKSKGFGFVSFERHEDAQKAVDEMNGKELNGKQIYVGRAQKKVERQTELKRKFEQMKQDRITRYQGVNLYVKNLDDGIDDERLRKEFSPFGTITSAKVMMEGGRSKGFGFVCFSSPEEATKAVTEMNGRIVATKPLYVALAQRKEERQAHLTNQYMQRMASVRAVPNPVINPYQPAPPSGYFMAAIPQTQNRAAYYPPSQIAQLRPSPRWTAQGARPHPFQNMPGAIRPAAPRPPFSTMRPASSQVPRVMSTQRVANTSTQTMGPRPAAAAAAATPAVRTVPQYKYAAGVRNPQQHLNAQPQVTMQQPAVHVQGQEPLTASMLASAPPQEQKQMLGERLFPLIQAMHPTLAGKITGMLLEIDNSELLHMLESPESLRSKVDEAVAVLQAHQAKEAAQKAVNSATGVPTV
PERK inh – blocks human PERK kinase; AID 1416; inhibition, % at 5.6 µM; Q9NZJ5; 220,000 compounds, 0.17% hits; CHO PERK-DD fusion, SEAP luminescence translation reporter;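 active = inhibition above the mean inhibition of all tested compounds plus 3 SD, set separately per screening campaign, cut at about 2.9% in these data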;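 note: PERK kinase domain activated by AP20187 dimerizer at 100 nM; 0% = DMSO with dimerizer and 100% = rapamycin at 8.4 µM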
eIF4H FP inh – inhibitors of RNA binding by human eIF4H. 290,000 compounds, 0.94% hits. Q15056. eIF4H fluorescence polarization binding assay. inhibition, % at 35 µM;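 note: calls also rest on retests at 20 µM and on dose response follow-up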
PABP1 MLLE inh – blocks PAM2 peptide binding to the PABP1 MLLE domain; GST-MLLE / FITC-PAM2 fluorescence polarization; P11940; inhibition, % at 20 µM; 360,000 compounds, 0.36% hits; in the data active = inhibition above about 35%, passing the limit was not always enough;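 note: plate controls were DMSO wells with GST-MLLE for no effect and wells lacking GST-MLLE protein for full effect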
* hit, by the source's call; i = inactive; u = inconclusive; x = not tested or not shown; + = active, no number; [ ] = remark or other dose. Unless noted, the rule behind the calls is not given here.

SMILES	eIF4E-4G inh	PABP FP inh	PERK inh	eIF4H FP inh	PABP1 MLLE inh
CCOC(=O)C1=C(C)NC(C)=C(C(=O)OCC)C1c1ccc(O)cc1	-1	82*	-1	7.4*	-4
CC(C)CC(=O)NC(=S)Nc1nc(-c2cccc3ccccc23)cs1	-5	3	0	0	27
COCc1cc(C)c(C#N)c(=S)[nH]1	6	4	0	-7	37*
O=C(/C=C/c1ccco1)Nc1ccccc1N1CCCC1	8	7	1	62	17
CCCC(=O)OCC(=O)Nc1ccc2[nH]c(=O)[nH]c2c1	2	-1	1	-4	-17
Cn1c(SCC(=O)NC2CCCC2)nc2cccnc21	3	-5	0	-2	2
CN(c1ccccc1)S(=O)(=O)c1cccc(C(=O)OCC(=O)NCCCN2CCCC2=O)c1	0	64*	1	10	12
CCN1CCN(c2nc3c(C)cccn3c(=O)c2/C=C(\C#N)S(=O)(=O)c2ccc(C)cc2)CC1	-1	22	-1	13	-3
C=CCCCCCCCCc1nc(SCC(=O)O)n[nH]1	3	-11	3.0*	-2	-13
CCCCCCNC(=O)c1ncn[nH]1	4	15	0	3	8
Cc1cc(C)n2nc3nc(N4CCCCC4)nc(-c4ccco4)c3c2n1	3	56*	x	72*	3
S=C(c1ccc(N2CCOCC2)cc1)N1CCOCC1	8	4	1	5	38*
O=c1cc(CSc2n[nH]c(-c3ccncc3)n2)nc2sccn12	17	33	0	63*	-3
Cc1ccc(S(=O)(=O)N2CCCCC2)cc1NC(=O)c1ccco1	x	x	x	x	-5
O=C(CSc1ncn(-c2ccccc2)n1)Nc1nc2ccccc2s1	19	1	0	-9	31
COc1cccc(CN2CCC(Oc3ccc(C(=O)NCc4ccccn4)cc3)CC2)c1	x	-1	x	4	0
COc1ccccc1CNC(=O)COC(=O)c1cc(-c2ccco2)nc2ccccc12	0	64*	-1	90*	-12
COc1cccc2c(=O)n(CC(=O)Nc3ccc(F)cc3)ccc12	0	-8	0	-10	0
Cc1cc(N2CCOCC2)nc2ccc(NC(=O)CCC(=O)N3CCN(c4ccccc4F)CC3)cc12	x	7	x	-2	4
CCOC(=O)c1ccc(N2CSC3=C(C#N)C(c4cccs4)CC(=O)N3C2)cc1 (stereo unspecified)	7	4	0	4	-36
COc1ccc(/C=N/NC(=O)c2nn(-c3ccc(Cl)cc3)c(=O)c3c(N)scc23)cc1	-3	45	0	66	11
O=C(Nc1nc2ccccc2[nH]1)c1ccc(OC(F)F)cc1	x	3	x	-3	-1
COC(=O)c1ccc(CSc2nc3scc(-c4cccs4)c3c(=O)[nH]2)o1	-2	20*	0	54*	-17
CCn1c(C)c(C(C)=O)c(N2CCN(C(=O)c3ccco3)CC2)nc1=S	71*	-1	1	2	26
O=C(O)CSc1ncnc2sc3c(c12)CCC3	x	10*	1	60*	-1
SMILES	eIF4E-4G inh	PABP FP inh	PERK inh	eIF4H FP inh	PABP1 MLLE inh
CCOc1ccc(-n2cc(-c3ccccc3)c3c(=S)nc[nH]c32)cc1	x	1	x	6	39*
Cn1c(=O)c(=O)n(C)c2cc(S(=O)(=O)CCC(=O)Nc3ccc(C(F)(F)F)cc3)ccc21	x	11	x	2	1
C(=Nc1cccc2c(N=Cc3ccco3)cccc12)c1ccco1	9	-5	0	u	67*
COc1ccccc1-c1ccc(=O)n(CC(=O)NCC2CCCO2)n1 (stereo unspecified)	2	7	0	-2	-7
FC(F)(F)c1ccc2c(c1)N1CCCC1CN2 (stereo unspecified)	4	8	1	18	-48
CC(=O)Nc1ccc(NC(=O)C(C)n2nc([N+](=O)[O-])c(Br)c2C)cc1 (stereo unspecified)	-7	-1	0	-2	-1
O=C(O)c1ccc2c(c1)C1C=CCC1C(c1ccncc1)N2 (stereo unspecified)	-10	83*	1	97*	6
CN1CCc2c(sc3c2C(=O)NC(c2ccccc2)N3)C1 (stereo unspecified)	3	+	1	63*	-48
C[C@H](CO)N1C[C@H](C)[C@@H](CN(C)S(=O)(=O)c2cccs2)Oc2ccc(NC(=O)Nc3ccc4c(c3)OCO4)cc2C1=O	x	x	x	x	-1
COc1ccc(C2=CC(=O)C=CC2=O)cc1	41*	10	1	-4	x
COc1ccc(C)cc1-n1nnnc1SCn1nnc2ccccc2c1=O	-10	-1	0	2	46*
COc1cccc(/C=C2/CN(C)CC3=C2OC(N)=C(C#N)C3c2cccc(OC)c2)c1 (stereo unspecified)	4	78*	0	75*	-47
O=c1[nH]ncc(N2CCCC2)c1Cl	81*	-2	1	15	15
CCCCn1c(-c2ccc(C(C)(C)C)cc2)nc2cc3[nH]c(=O)c(C(C)C)nc3cc21	x	35*	x	66	-22
COc1ccc(NC(=O)NNC(=O)CCc2ccc(O)c(O)c2)cc1OC	x	17	x	57*	-6
Cc1cc(Oc2ccc(N)cn2)ccc1Cl	-2	9.2*	1	u	-80
Cc1c(Cl)cccc1NC(=S)NCCc1ccc(Cl)cc1	x	-4	x	-11	10
O=C(O)c1cc(O)c2c(c1)C(=O)c1cc(O)cc(O)c1C2=O	8	76*	-1	90*	-9
On1c2c(c3c4nonc4ccc31)CCCC2	6	59*	0	77*	x
Cc1c(Cl)cccc1NC(=O)CNC(=O)c1ccccc1F	1	66*	0	2.4*	5
Cc1ccc(S(=O)(=O)N2Cc3ccccc3CC2C(=O)Nc2cc(C)on2)cc1 (stereo unspecified)	2	-12	0	-13	9
Nc1ccc2c(c1)Cc1cc(N)c(Br)cc1-2	x	x	x	x	-4
CCn1c(NC(=O)Nc2cccc(C)c2C)cc2sccc21	1	90*	0	87*	-10
CC1CCN(S(=O)(=O)N2CCC(C(=O)NCCc3ccccc3)CC2)CC1	x	5	x	4	6
Cc1ccccc1Nc1ncccc1C(=O)N1CCOCC1	7	2	1	16	-3
CC12CCC(=O)N1C(C(=O)Nc1ccc(F)c(Cl)c1)CS2 (stereo unspecified)	x	x	x	x	1
CCOc1ccc2noc3c2c1C(=O)c1ccccc1-3	-9	16	0	45	i

Source: PubChem (several laboratories)
